Experiment [1] in a line: NCI Yeast Anticancer Drug Screen. Data for the rad50 strain (AID 155).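 Further: 0% = growth of vehicle-only cultures of the same strain.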 The following applies: S. cerevisiae rad50 strain growth inhibition, hits give high values. In short, it runs like this: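 Genetically altered yeast (DNA repair pathway); compound treatment; growth inhibition vs vehicle ctrl.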
Experiment [2] can be described thus: NCI Yeast Anticancer Drug Screen. Data for the mec2-1 strain (AID 157). The following applies: S. cerevisiae mec2-1 strain, hits give high values. In short, it runs like this:
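Using mec2-1 yeast: add compound, measure growth, express inhibition versus vehicle-treated cultures.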

The nature of experiment [3]: NCI Yeast Anticancer Drug Screen. Data for the sgs1 mgt1 strain (AID 161).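 Further: 0% = growth of cultures given vehicle only.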 The following applies: S. cerevisiae sgs1 mgt1 strain, hits give high values. In short, it runs like this: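 Percent growth inhibition was derived by comparing compound-exposed mutant yeast with vehicle-exposed cultures. The strain carries alterations in DNA damage repair.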
The nature of experiment [4]: NCI Yeast Anticancer Drug Screen. Data for the cln2 rad14 strain (AID 165).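 Further: 0% = growth equal to vehicle treated cultures.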 The following applies: S. cerevisiae cln2 rad14 strain, hits give high values. Summed up:
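Yeast strain cln2 rad14, bearing defects in cell cycle control and DNA repair, serves as the test system; values reflect growth inhibition compared with vehicle.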

Experiment [5] in a line: NCI Yeast Anticancer Drug Screen. Data for the bub3 strain (AID 167). The following applies: S. cerevisiae bub3 mutant strain, hits give high values. In short, it runs like this:
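Yeast carrying a defined mutation is treated with each compound, and growth is compared with that of vehicle-exposed cells to give inhibition.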

Experiment [6] in a line: NCI Yeast Anticancer Drug Screen. Data for the mlh1 rad18 strain (AID 175). The following applies: S. cerevisiae mlh1 rad18 strain growth inhibition, hits give high values. In short, it runs like this:
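Steps: expose repair-defective yeast to compound; measure growth; express inhibition against vehicle-treated controls.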

Where [7] appears, read: at 5.0 µM (retest, dose inferred, filed as 0.5).
The mark [8] stands for this setting: at 50.0 µM (retest, dose inferred, filed as 5.0).

Results on seven molecules are retold here after PubChem BioAssay (NCI).

Several values for one entry are separate records, joined by “and”; a condition that tells them apart may be missing. Identical values can stand only once. About 79,000 compounds went through this panel and 15% of them were active in at least one assay; those are over-represented in the sample as a whole. Values without a mark were called inactive. Activity calls are given as the source filed them. No stated cut-off is given here; in the data, active means growth inhibition above about 70%; inactive means the rest.

As for `O=S(c1cc(Cl)cc(Cl)c1O)c1cc(Cl)cc(Cl)c1O`, the growth inhibition in experiment [1] (setting [7]) is 66%; in experiment [1] (setting [8]), 99% (active); in experiment [1] (at 50.0 µM), 99.2% (active); in experiment [2] (setting [7]), 39%; in experiment [2] (setting [8]) it was 100% (active); in experiment [2] (at 50.0 µM) it was 99.5% (active). For the same molecule, the growth inhibition in experiment [3] (setting [7]) was 39%; in experiment [3] (setting [8]), 100% (active); in experiment [3] (at 50.0 µM), 98% (active); in experiment [4] (setting [7]), 40%; in experiment [4] (setting [8]), 99% (active); in experiment [4] (at 50.0 µM), 99.5% (active). Besides, the growth inhibition was 56% in experiment [5] (setting [7]); 100% (active) in experiment [5] (setting [8]); 99.5% (active) in experiment [5] (at 50.0 µM); 44% in experiment [6] (setting [7]); 99% (active) in experiment [6] (setting [8]); 99.5% (active) in experiment [6] (at 50.0 µM).

As to `Cc1ccc(S(=O)(=O)C23C(N=NC2(C)C)C3(C)C)cc1` (stereo unspecified), the growth inhibition is 10% in experiment [1] (setting [7]); 3% in experiment [1] (setting [8]); -4.7% in experiment [1] (at 50.0 µM); 4% in experiment [2] (setting [7]); -3% in experiment [2] (setting [8]); -10.6% in experiment [2] (at 50.0 µM). In addition, the growth inhibition in experiment [3] (setting [7]) is -16%; in experiment [3] (setting [8]), 4%; in experiment [3] (at 50.0 µM) it was 1.25%; in experiment [4] (setting [7]) it was 8%; in experiment [4] (setting [8]) it was 15%; in experiment [4] (at 50.0 µM), -39.9%. Besides, the growth inhibition in experiment [5] (setting [7]) is 15%; in experiment [5] (setting [8]) it was -2%; in experiment [5] (at 50.0 µM), -45.8%; in experiment [6] (setting [7]) it was -1%; in experiment [6] (setting [8]), -16%; in experiment [6] (at 50.0 µM), 8.4%.

In the case of `CCCCCCCCCCCCCCCCCC(=O)NCCO`, the growth inhibition in experiment [1] (setting [7]) was -3%; in experiment [1] (setting [8]), -6%; in experiment [1] (at 50.0 µM) it was -12.3% and 16.8%; in experiment [2] (setting [7]), -1%; in experiment [2] (setting [8]), -5%; in experiment [2] (at 50.0 µM), -6.6% and -7.3%. Also, the growth inhibition was 0% in experiment [3] (setting [7]); -4% in experiment [3] (setting [8]); -20.2% and -8.5% in experiment [3] (at 50.0 µM); 1% in experiment [4] (setting [7]); -8% in experiment [4] (setting [8]); -23.9% and 37.4% in experiment [4] (at 50.0 µM). Besides, the growth inhibition in experiment [5] (setting [7]) was 4%; in experiment [5] (setting [8]) it was 7%; in experiment [5] (at 50.0 µM) it was -3.75% and 1.55%; in experiment [6] (setting [7]), 0%; in experiment [6] (setting [8]), -8%; in experiment [6] (at 50.0 µM), 3.7% and 10.8%.

On to `O=C1N(c2ccccc2)C(=O)N1c1ccccc1`, for which the growth inhibition in experiment [1] (setting [7]) was -8%; in experiment [1] (setting [8]), -6%; in experiment [1] (at 50.0 µM) it was 1.05% and 0.3%; in experiment [2] (setting [7]), -19%; in experiment [2] (setting [8]), -1%; in experiment [2] (at 50.0 µM) it was 25.6% and -2.2%. For the same molecule, the growth inhibition in experiment [3] (setting [7]) is -11%; in experiment [3] (setting [8]), 3%; in experiment [3] (at 50.0 µM), 43.2% and -12.2%; in experiment [4] (setting [7]) it was 20%; in experiment [4] (setting [8]), 17%; in experiment [4] (at 50.0 µM), 0.1% and -20.9%. Moreover, the growth inhibition was 14% in experiment [5] (setting [7]); 17% in experiment [5] (setting [8]); 22.1% and -12.4% in experiment [5] (at 50.0 µM); -16% in experiment [6] (setting [7]); -11% in experiment [6] (setting [8]); 28.6% and 2.3% in experiment [6] (at 50.0 µM).

Take `CCN1CCC(O)(/C=C/c2ccc(C)cc2)C(C(=O)/C=C/c2ccc(C)cc2)C1` (stereo unspecified): the growth inhibition was 20% in experiment [1] (setting [7]); 98% (active) in experiment [1] (setting [8]); 90.1% (active) in experiment [1] (at 50.0 µM); 15% in experiment [2] (setting [7]); 99% (active) in experiment [2] (setting [8]); 91.4% (active) in experiment [2] (at 50.0 µM). Moreover, the growth inhibition in experiment [3] (setting [7]) is -29%; in experiment [3] (setting [8]), 99% (active); in experiment [3] (at 50.0 µM) it was 91.2% (active); in experiment [4] (setting [7]), 9%; in experiment [4] (setting [8]) it was 99% (active); in experiment [4] (at 50.0 µM), 91.8% (active). Besides, the growth inhibition in experiment [5] (setting [7]) is 14%; in experiment [5] (setting [8]) it was 99% (active); in experiment [5] (at 50.0 µM), 90.6% (active); in experiment [6] (setting [7]), 24%; in experiment [6] (setting [8]), 98% (active); in experiment [6] (at 50.0 µM) it was 92.7% (active).

`CC(=O)NC1CCC(C2CCCCC2)CC1C1CCCCC1` (stereo unspecified): the growth inhibition in experiment [1] (setting [7]) was -2%; in experiment [1] (setting [8]), 85% (active); in experiment [1] (at 50.0 µM), 93.6% (active); in experiment [2] (setting [7]), -1%; in experiment [2] (setting [8]) it was 87% (active); in experiment [2] (at 50.0 µM), 95.7% (active). Moreover, the growth inhibition in experiment [3] (setting [7]) was 4%; in experiment [3] (setting [8]) it was 93% (active); in experiment [3] (at 50.0 µM), 90.7% (active); in experiment [4] (setting [7]) it was 1%; in experiment [4] (setting [8]), 82% (active); in experiment [4] (at 50.0 µM), 89.7% (active). The growth inhibition in experiment [5] (setting [7]) was 3%; in experiment [5] (setting [8]) it was 86% (active); in experiment [5] (at 50.0 µM) it was 95% (active); in experiment [6] (setting [7]), -1%; in experiment [6] (setting [8]), 86% (active); in experiment [6] (at 50.0 µM), 92% (active).

Consider `Cc1ccc(S(=O)(=O)Nc2cc(S(=O)(=O)O)c(N)c3c2C(=O)c2ccccc2C3=O)cc1`, for which the growth inhibition in experiment [1] (setting [7]) is 51%; in experiment [1] (setting [8]) it was 99% (active); in experiment [1] (at 50.0 µM) it was 60.2%; in experiment [2] (setting [7]), 47%; in experiment [2] (setting [8]) it was 99% (active); in experiment [2] (at 50.0 µM), 30.4%. In addition, the growth inhibition was 25% in experiment [3] (setting [7]); 65% in experiment [3] (setting [8]); 62.8% in experiment [3] (at 50.0 µM); 43% in experiment [4] (setting [7]); 89% (active) in experiment [4] (setting [8]); 66.2% in experiment [4] (at 50.0 µM). The growth inhibition is 45% in experiment [5] (setting [7]); 78% (active) in experiment [5] (setting [8]); 60.1% in experiment [5] (at 50.0 µM); 53% in experiment [6] (setting [7]); 99% (active) in experiment [6] (setting [8]); 60.5% in experiment [6] (at 50.0 µM).
